Measurements reported in PubChem BioAssay (Tox21).
Results filed as inconclusive are left out. The source made the active and inactive calls. Unless noted, calls come from the whole dose curve.

Assays:
[1] = Nuclear factor erythroid 2-related factor 2/antioxidant responsive element (Nrf2/ARE) small molecule agonists: qHTS cell viability counter screen in human keratinocytes (AID 1919968; active = well fitted curve in the direction sought with a large enough effect in the repeat runs; an effect the other way counts as inactive or inconclusive; note: nearly all actives have a fitted effect of over 55% in size)
How it was run: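 KeratinoSens cells (HaCaT keratinocytes stably carrying an ARE-luciferase reporter) were seeded at 1,500 cells/well and rested 5 h at 37 C/5% CO2. They were then exposed to compounds in DMSO for 23 h. Viability was read by CellTiter-Fluor fluorescence after 1 h.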

[2] = Nuclear factor erythroid 2-related factor 2/antioxidant responsive element (Nrf2/ARE) small molecule agonists: luciferase reporter gene qHTS assay in human keratinocytes (AID 1919969); note: nearly all actives have a fitted effect of over 35% in size; note: potency is the fitted concentration of half-maximal effect
[3] = molecular target: Gonadotropin-releasing hormone receptor (Homo sapiens) (UniProt P30968); test: Human gonadotropin-releasing hormone receptor (GnRHR) small molecule agonists, calcium flux assay in GnRHR-HEK293 cells (AID 1920063); note: nearly all actives have a fitted effect of over 35% in size
How it was run: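 HEK293 cells stably expressing human GnRHR were plated 18 h at 37 °C, loaded with calcium dye 1 h at 37 °C, then given compound in agonist mode; fluorescence (Ex/Em 480/540) read kinetically for 3 min at 1 s intervals.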

[4] = molecular target: KiSS-1 receptor (Homo sapiens) (UniProt Q969F8); test: Human kisspeptin (KISS1R) small molecule agonists, calcium flux assay in KISS1R-HEK293 cells (AID 1920064; active = well fitted curve in the direction sought with a large enough effect in the repeat runs; an effect the other way counts as inactive or inconclusive)
How it was run: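 HEK293 cells stably expressing human KISS1R were plated 18 h at 37 °C, loaded with calcium dye for 1 h at 37 °C, then given compound by pin tool. Fluorescence (Ex/Em 480/540) was read kinetically for 3 min.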

[5] = p53 small molecule agonists, cell-based qHTS assay with human liver microsomes (AID 1963577);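 note: p53 response element beta-lactamase reporter cells with liver microsomes plus NADPH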
How it was run: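 Steps: plate p53RE-bla cells, incubate 5 h at 37 C; add compound in DMSO; add microsomes (0.5 mg/mL final) and NADPH (0.5 mg/mL final); incubate 16 h at 37 C; add LiveBLAzer, 2 h RT; read fluorescence.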

[6] = p53 small molecule agonists, cell-based qHTS assay with rat liver microsomes (AID 1963578)
How it was run: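 Metabolic activation is supplied by rat liver microsomes with NADPH (each 0.5 mg/mL final). p53RE-bla cells incubate with compound 16 h at 37 C; reporter activity is measured by LiveBLAzer fluorescence.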

[7] = p53 small molecule agonists, cell-based qHTS assay with human liver microsomes: qHTS cell viability counter screen (AID 1963579); note: nearly all actives have a fitted effect of over 45% in size
How it was run: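 After the 460/530 nm beta-lactamase read, CellTiter-Glo was added to the same wells and luminescence measured after 30 min at room temperature, giving viability of p53RE-bla cells treated 16 h with compounds plus microsomes and NADPH.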

[8] = p53 small molecule agonists, cell-based qHTS assay with rat liver microsomes: qHTS cell viability counter screen (AID 1963580); note: nearly all actives have a fitted effect of over 45% in size
How it was run: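 p53RE-bla HCT-116 cells were exposed 16 h at 37 C to compounds with rat liver microsomes (0.5 mg/mL) and NADPH (0.5 mg/mL). Viability was measured in the same wells as ATP content by CellTiter-Glo luminescence.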

[9] = p53 small molecule agonists, cell-based qHTS assay: qHTS cell viability counter screen (AID 1963581); note: nearly all actives have a fitted effect of over 45% in size
How it was run: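 p53RE-bla HCT-116 cells were exposed to compounds for 16 h at 37 C; after the beta-lactamase FRET read in the same wells, CellTiter-Glo was added and luminescence (intracellular ATP) read after 30 min at room temperature.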

[10] = p53 small molecule agonists, cell-based qHTS assay (AID 1963582; active = well fitted activation curve with a large enough effect in the signal ratio in the repeat runs, not every such curve was filed as active; the % refers to the signal ratio)
How it was run: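 p53RE-bla beta-lactamase reporter cells rested 5 h at 37 C/5% CO2, then received compounds in DMSO by pin transfer and were incubated 16 h at 37 C. LiveBLAzer B/G FRET substrate was loaded for 2 h at room temperature before fluorescence reading.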

[11] = molecular target: 5-hydroxytryptamine receptor 2A (Homo sapiens) (UniProt P28223); test: 5-hydroxytryptamine receptor 2A (HTR2A) small molecule antagonists, cell-based qHTS assay (AID 1963586); note: nearly all actives have a fitted effect of over 45% in size
How it was run: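 Antagonist-mode intracellular calcium assay: DOI (4 nM) added after 5 min compound pre-incubation at room temperature to dye-loaded HTR2A-CHO cells. Fluorescence followed for 3 min, sampled every second.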

[12] = molecular target: 5-hydroxytryptamine receptor 2A (Homo sapiens) (UniProt P28223); test: 5-hydroxytryptamine receptor 2A (HTR2A) small molecule agonists, cell-based qHTS assay (AID 1963587); note: nearly all actives have a fitted effect of over 30% in size
How it was run: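 CHO cells stably expressing human HTR2A, plated 18 h, loaded with calcium dye 1 h at 37 C. Agonist mode: compounds added and intracellular calcium fluorescence recorded kinetically for 2 min at 1 sec intervals.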

[13] = molecular target: Muscarinic acetylcholine receptor M1 (Homo sapiens) (UniProt P11229); test: Cholinergic receptor muscarinic 1 (CHRM1) small molecule antagonists, cell-based qHTS assay (AID 1963588); note: nearly all actives have a fitted effect of over 40% in size
How it was run: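 CHRM1-CHO calcium-flux assay, antagonist mode. Cells were seeded 18 h, dye-loaded 1 h at 37 C and given compound for 5 min at RT, then acetylcholine was added at 50nM. FDSS fluorescence was read 3 min; 15 concentrations, three runs.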

[14] = molecular target: Muscarinic acetylcholine receptor M1 (Homo sapiens) (UniProt P11229); test: Cholinergic receptor muscarinic 1 (CHRM1) small molecule agonists, cell-based qHTS assay (AID 1963589); note: nearly all actives have a fitted effect of over 35% in size
How it was run: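 CHO cells stably expressing human CHRM1, seeded 18 h at 37 C/5% CO2, dye-loaded 1 h at 37 C, then given compound in agonist mode; intracellular calcium fluorescence read kinetically at 1 s intervals. Fifteen concentrations, three independent runs.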

[15] = cAMP Responsive Elements (CRE) small molecule agonists, cell-based qHTS assay (AID 1963590)
How it was run: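 CRE-bla HEK 293T cells in DMEM with 10% dialyzed FBS, NEAA, pyruvate and 25 mM HEPES were plated 18 h at 37 C/5% CO2, then exposed to compounds in DMSO for 3 h before LiveBLAzer B/G FRET substrate addition.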

[16] = cAMP Responsive Elements (CRE) small molecule antagonists, cell-based qHTS assay (AID 1963591; active = well fitted inhibition curve with a large enough effect in the signal ratio in the repeat runs, not every such curve was filed as active; the % refers to the signal ratio)
How it was run: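 CRE-bla HEK293T cells were plated 18 h at 37 °C/5% CO2, pinned with compound in DMSO, then stimulated with NKH477 at 0.25 uM final for 3 h. LiveBLAzer B/G FRET substrate was added and plates incubated 2 h at room temperature.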

[17] = molecular target: Beta-2 adrenergic receptor (Homo sapiens) (UniProt P07550); test: Adrenergic beta2 receptor (ADRB2) small molecule antagonists, cell-based qHTS assay (AID 1963592); note: series mostly up to about 92 µM; nearly all actives have a fitted effect of over 50% in size
How it was run: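 Cells (CHO, stable ADRB2 overexpression) incubated 18-20hr at 37C; compounds added from DMSO; agonist mix (1nM isoproterenol, 100uM IBMX, 25uM Ro-20-1724) added; 0.5hr RT; d2-cAMP and anti-cAMP-cryptate added; 1hr RT; 665/615 nm read.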

[18] = molecular target: D(2) dopamine receptor (Homo sapiens) (UniProt P14416); test: Dopamine D2 receptor (DRD2) small molecule antagonists, cell-based qHTS assay (AID 1963595; active = well fitted inhibition curve with a large enough effect in the signal ratio in the repeat runs, with a control signal flat; the % refers to the signal ratio)
How it was run: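 Cells were plated and grown for 24 h at 37 °C. Ro20-1724 (0.1 mM final) went in first, then compound for 10 min. NKH477 (200 nM) with quinpirole (12 nM) followed for 30 min at RT, then HTRF detection reagents for 1 h.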

[19] = G protein-coupled receptor (GPCR) small molecule agonists, calcium flux assay: HEK293 wild type cell line counter screen (AID 1920065)
How it was run: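 Cells were plated and cultured 18 h at 37 C/5% CO2, then loaded with calcium dye for 1 h at 37 C. Compounds in DMSO were pin-transferred in agonist mode, and fluorescence (Ex/Em 480/540) was read kinetically for 3 min at 1 s intervals.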

[20] = molecular target: D(2) dopamine receptor (Homo sapiens) (UniProt P14416); test: Dopamine D2 receptor (DRD2) small molecule agonists, cell-based qHTS assay (AID 1963594); note: nearly all actives have a fitted effect of over 35% in size
How it was run: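 HEK293 cells stably expressing human DRD2, pre-treated with PDE inhibitor Ro20-1724 (0.1 mM final) and compound 10 min at room temperature, then stimulated with NKH477 (200nM […]) for 30 min. cAMP read by HTRF (665/620 nm).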
% is set by controls: 0 for no effect and ±100 for the full control effect.

Chain of Muscarinic acetylcholine receptor M1 (Homo sapiens) (P11229 whole entry, looked up): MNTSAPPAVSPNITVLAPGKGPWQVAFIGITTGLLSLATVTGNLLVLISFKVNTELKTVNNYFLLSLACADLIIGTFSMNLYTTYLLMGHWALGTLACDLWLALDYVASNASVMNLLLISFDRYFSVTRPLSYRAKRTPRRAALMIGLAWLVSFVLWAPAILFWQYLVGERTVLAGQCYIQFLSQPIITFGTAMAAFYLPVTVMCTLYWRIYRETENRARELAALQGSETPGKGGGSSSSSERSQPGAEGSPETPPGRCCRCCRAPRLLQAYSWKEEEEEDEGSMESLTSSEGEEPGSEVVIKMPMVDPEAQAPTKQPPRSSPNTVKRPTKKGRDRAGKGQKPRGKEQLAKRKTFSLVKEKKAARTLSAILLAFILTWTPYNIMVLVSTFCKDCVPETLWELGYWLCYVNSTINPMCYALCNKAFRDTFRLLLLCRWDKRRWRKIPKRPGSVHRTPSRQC
Chain of Gonadotropin-releasing hormone receptor (Homo sapiens) (P30968 whole entry, looked up): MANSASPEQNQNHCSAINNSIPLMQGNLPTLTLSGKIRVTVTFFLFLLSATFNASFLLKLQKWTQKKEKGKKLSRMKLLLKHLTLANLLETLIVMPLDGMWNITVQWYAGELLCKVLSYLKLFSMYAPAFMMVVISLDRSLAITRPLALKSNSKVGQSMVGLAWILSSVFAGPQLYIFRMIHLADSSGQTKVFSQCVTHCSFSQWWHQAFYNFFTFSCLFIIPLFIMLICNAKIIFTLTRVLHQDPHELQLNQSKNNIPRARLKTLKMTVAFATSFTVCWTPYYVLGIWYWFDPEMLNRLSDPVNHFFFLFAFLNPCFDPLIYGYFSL
Chain of KiSS-1 receptor (Homo sapiens) (Q969F8 whole entry, looked up): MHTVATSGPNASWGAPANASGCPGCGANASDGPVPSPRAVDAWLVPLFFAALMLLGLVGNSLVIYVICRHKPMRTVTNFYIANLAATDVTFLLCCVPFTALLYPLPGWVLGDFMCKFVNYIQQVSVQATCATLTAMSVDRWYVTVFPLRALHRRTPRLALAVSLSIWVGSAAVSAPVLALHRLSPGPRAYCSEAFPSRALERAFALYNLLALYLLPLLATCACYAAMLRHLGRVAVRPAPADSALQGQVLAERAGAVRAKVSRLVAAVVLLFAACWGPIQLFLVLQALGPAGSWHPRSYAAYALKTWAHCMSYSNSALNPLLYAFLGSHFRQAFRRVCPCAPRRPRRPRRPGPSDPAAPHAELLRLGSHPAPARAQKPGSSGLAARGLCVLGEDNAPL
Chain of 5-hydroxytryptamine receptor 2A (Homo sapiens) (P28223 whole entry, looked up): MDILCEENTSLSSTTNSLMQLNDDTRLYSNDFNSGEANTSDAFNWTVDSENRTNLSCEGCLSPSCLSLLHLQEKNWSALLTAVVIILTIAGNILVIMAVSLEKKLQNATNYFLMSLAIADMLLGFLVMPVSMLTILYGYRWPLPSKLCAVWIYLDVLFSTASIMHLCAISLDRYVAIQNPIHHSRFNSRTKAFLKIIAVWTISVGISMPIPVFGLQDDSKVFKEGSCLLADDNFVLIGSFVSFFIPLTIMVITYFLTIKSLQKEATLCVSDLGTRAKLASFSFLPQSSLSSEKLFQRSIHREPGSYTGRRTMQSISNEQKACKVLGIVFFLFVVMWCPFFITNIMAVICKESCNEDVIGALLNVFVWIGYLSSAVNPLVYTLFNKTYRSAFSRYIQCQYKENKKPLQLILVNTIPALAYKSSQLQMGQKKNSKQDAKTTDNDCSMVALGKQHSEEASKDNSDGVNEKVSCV
Chain of D(2) dopamine receptor (Homo sapiens) (P14416 whole entry, looked up): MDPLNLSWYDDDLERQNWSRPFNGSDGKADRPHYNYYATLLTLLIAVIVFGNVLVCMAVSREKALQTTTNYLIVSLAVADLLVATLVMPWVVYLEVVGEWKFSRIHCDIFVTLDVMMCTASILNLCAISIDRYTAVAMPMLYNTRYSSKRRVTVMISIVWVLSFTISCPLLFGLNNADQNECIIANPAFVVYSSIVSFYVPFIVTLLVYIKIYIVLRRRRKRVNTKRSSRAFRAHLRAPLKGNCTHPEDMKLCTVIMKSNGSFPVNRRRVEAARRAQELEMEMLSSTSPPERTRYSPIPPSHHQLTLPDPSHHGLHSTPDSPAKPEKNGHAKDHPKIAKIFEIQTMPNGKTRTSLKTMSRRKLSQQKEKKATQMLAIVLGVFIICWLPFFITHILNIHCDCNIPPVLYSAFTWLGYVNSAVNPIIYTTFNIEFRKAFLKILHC
Chain of Beta-2 adrenergic receptor (Homo sapiens) (P07550 whole entry, looked up): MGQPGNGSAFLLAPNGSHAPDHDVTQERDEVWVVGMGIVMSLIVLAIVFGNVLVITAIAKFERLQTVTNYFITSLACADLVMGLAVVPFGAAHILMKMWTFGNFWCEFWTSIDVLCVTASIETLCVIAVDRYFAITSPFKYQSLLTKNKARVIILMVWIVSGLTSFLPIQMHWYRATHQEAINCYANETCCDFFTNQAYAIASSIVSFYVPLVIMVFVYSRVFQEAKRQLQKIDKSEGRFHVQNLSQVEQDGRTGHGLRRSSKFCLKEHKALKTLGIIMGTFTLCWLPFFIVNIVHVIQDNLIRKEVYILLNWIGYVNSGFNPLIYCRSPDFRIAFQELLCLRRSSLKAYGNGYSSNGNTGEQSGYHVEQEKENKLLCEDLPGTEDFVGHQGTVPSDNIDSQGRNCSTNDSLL

OCCC(F)(F)C(F)(F)C(F)(F)C(F)(F)C(F)(F)C(F)(F)C(F)(F)C(F)(F)F
inactive: Potency [1] | Potency [2] | Potency [3] | outcome [4] | Potency [5] | Potency [6] | Potency [7] | Potency [8] | Potency [9] | Potency [10] | Potency [11] | Potency [12] | Potency [13] | Potency [14] | Potency [15] | Potency [16] | Potency [17] | Potency [18]

Oc1ccc(Nc2ccccc2)cc1
active: Potency [2] 61.1 µM
inactive: Potency [1] | Potency [3] | outcome [4] | outcome [19] | Potency [7] | Potency [11] | Potency [12] | Potency [13] | Potency [14] | Potency [15] | Potency [20]

CCC(C)(C)C(=O)O
inactive: Potency [1] | Potency [2] | Potency [3] | outcome [4] | Potency [5] | Potency [6] | Potency [7] | Potency [8] | Potency [9] | Potency [10] | Potency [11] | Potency [12] | Potency [13] | Potency [14] | Potency [15] | Potency [16] | Potency [17] | Potency [20] | Potency [18]

OC[C@@H](O)C(O)[C@@H](O)CO (some centres undefined)
inactive: Potency [1] | Potency [2] | Potency [3] | outcome [4] | Potency [5] | Potency [6] | Potency [7] | Potency [8] | Potency [9] | Potency [10] | Potency [11] | Potency [12] | Potency [13] | Potency [14] | Potency [15] | Potency [16] | Potency [17] | Potency [20] | Potency [18]

C[C@H]1NCc2cc(-c3ccc4c(=O)c(C(=O)O)cn(C5CC5)c4c3OC(F)F)ccc21
inactive: activity change, negative = cytotoxicity [1] 4.74% [at 19 µM] | activity, positive = activation [2] -0.2% [at 19 µM] | activity change [3] -2.08% [at 11.8 µM, stronger effect = higher value] | activation [4] -1.09% [at 15.8 µM] | activation [5] -4.26% [at 13.5 µM] | activation [6] 0.634% [at 13.6 µM] | activity change, negative = cytotoxicity [7] -4.1% [at 13.5 µM] | activity change, negative = cytotoxicity [8] 2.66% [at 13.5 µM] | activity change, negative = cytotoxicity [9] -9.15% [at 13.5 µM] | activation [10] -3.01% [at 13.5 µM] | activity, negative = inhibition [11] 1.4% [at 12.7 µM] | activation [12] -1.89% [at 15.9 µM] | activity, negative = inhibition [13] 19.5% [at 12.6 µM] | activation [15] -1.76% [at 19 µM] | activity change, negative = inhibition [17] 10.3% [at 19 µM] | activation [20] -2.66% [at 19 µM] | activity change, negative = inhibition [18] -0.31% [at 18.9 µM]

Cc1scc2c1N(C(=O)CN1CCN(C)CC1)c1ccccc1NC2=O
inactive: Potency [1] | Potency [2] | Potency [3] | outcome [4] | Potency [5] | Potency [6] | Potency [7] | Potency [8] | Potency [9] | Potency [10] | Potency [11] | Potency [14] | Potency [15] | Potency [16] | Potency [17] | Potency [20] | Potency [18]

CC(CC(C)(C)C)CC(C)(C)CC(C)(C)C (centres undefined)
inactive: Potency [1] | Potency [2] | Potency [3] | outcome [4] | Potency [5] | Potency [6] | Potency [7] | Potency [8] | Potency [9] | Potency [10] | Potency [11] | Potency [12] | Potency [13] | Potency [14] | Potency [15] | Potency [16] | Potency [17] | Potency [20] | Potency [18]

CCOC(=O)C(C)O (centres undefined)
inactive: Potency [1] | Potency [2] | Potency [3] | outcome [4] | Potency [5] | Potency [6] | Potency [7] | Potency [8] | Potency [9] | Potency [10] | Potency [12] | Potency [13] | Potency [14] | Potency [15] | Potency [16] | Potency [17] | Potency [20]

CCCCC(CC)COC(=O)CC#N (centres undefined)
inactive: Potency [1] | Potency [2] | Potency [3] | outcome [4] | Potency [5] | Potency [6] | Potency [7] | Potency [8] | Potency [9] | Potency [10] | Potency [11] | Potency [12] | Potency [13] | Potency [14] | Potency [15] | Potency [17] | Potency [20] | Potency [18]

Nc1ccc(NC(=O)c2ccc(N)cc2)cc1
inactive: Potency [1] | Potency [2] | Potency [3] | outcome [4] | Potency [5] | Potency [6] | Potency [7] | Potency [8] | Potency [9] | Potency [10] | Potency [11] | Potency [12] | Potency [13] | Potency [14] | Potency [15] | Potency [20] | Potency [18]

C=CC(OCC)OCC
inactive: Potency [1] | Potency [2] | Potency [3] | outcome [4] | Potency [5] | Potency [6] | Potency [7] | Potency [8] | Potency [9] | Potency [10] | Potency [11] | Potency [13] | Potency [14] | Potency [15] | Potency [16] | Potency [17] | Potency [20] | Potency [18]

CCCCCCCCN
inactive: Potency [1] | Potency [2] | Potency [3] | outcome [4] | Potency [5] | Potency [6] | Potency [7] | Potency [8] | Potency [9] | Potency [10] | Potency [11] | Potency [13] | Potency [14] | Potency [15] | Potency [17] | Potency [20] | Potency [18]

O=[N+]([O-])c1c(Cl)cc(Cl)cc1Cl
inactive: Potency [1] | Potency [2] | Potency [3] | outcome [4] | Potency [5] | Potency [6] | Potency [7] | Potency [8] | Potency [9] | Potency [10] | Potency [11] | Potency [12] | Potency [13] | Potency [14] | Potency [15] | Potency [16] | Potency [17] | Potency [20] | Potency [18]

CCCCNS(=O)(=O)c1ccc(C)cc1
inactive: Potency [1] | Potency [2] | Potency [3] | outcome [4] | Potency [5] | Potency [6] | Potency [7] | Potency [8] | Potency [9] | Potency [10] | Potency [11] | Potency [12] | Potency [13] | Potency [14] | Potency [17] | Potency [20] | Potency [18]
